This is an account of results in PubChem BioAssay (Tox21).

Structures are written as SMILES. Results filed as inconclusive are left out. Active and inactive are the calls of the source. The call rests on the fitted dose curve; in most records, active means well fitted cell-killing curve with a large enough effect in the repeat runs; inconclusive means weak or mixed curves, or effect the other way; inactive means flat fitted curve, though single readings scatter.
On the % scale 0 is the no-effect control and ±100 the full control effect; potency means the concentration at half of the fitted maximal effect.

The experiment is described as follows: qHTS RealTime-Glo MT Cell Viability Assay in HEK293 cells - 8 hour (AID 1224887). Further: nearly all actives have a fitted effect of over 50% in size. On activity change, negative = cytotoxicity: top concentration of the series differs between compounds. To be noted: RealTime-Glo luminescence; series mostly up to 76.8 µM; activity change, negative = cytotoxicity: at the top concentration. The essentials:
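Viable HEK293 cells reduce a cell-permeant prosubstrate; the product diffuses out and is consumed by NanoLuc in the medium to give light. Compounds went in after a 5 h incubation and plates were read over the treatment course.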
Consider `CCCCCCCCCCCCCCCCCCn1cc[n+](C)c1`, for which the “activity change, negative = cytotoxicity” value is -9.98% (inactive). Same read-out and setting: the value for `COC[C@H](C)N(C(=O)CCl)c1c(C)csc1C` was 11.6% (inactive). `C[C@H]1CC[C@@H]2[C@@H](C)[C@H]3[C@H](C[C@H]4[C@@H]5CC=C6CC(O[C@@H]7O[C@H](CO)[C@H](O)[C@H](O[C@@H]8O[C@H](CO)[C@@H](O)[C@H](O)[C@H]8O)[C@H]7O[C@H]7O[C@@H](C)[C@H](O)[C@@H](O)[C@H]7O)CC[C@]6(C)[C@H]5CC[C@]34C)N2C1` (stereo partly drawn): the Potency was 8.99 µM (active). As for `Cc1ccc(C(=O)Cl)cc1`, the “activity change, negative = cytotoxicity” value was -0.073% (inactive). Still for that read-out and setting: the value for `COP(N)(=S)OC` was 6.94% (inactive); that for `NNC(=O)c1ccccc1` was 1.84% (inactive); that for `CCN` was 18.9% (inactive).

Turning to `N#Cc1ccccc1N`, the “activity change, negative = cytotoxicity” value is 2.48% (inactive).

For the compound `CN(CCCC(O)c1cccnc1)N=O` (stereo not drawn), the “activity change, negative = cytotoxicity” value is -0.672% (inactive). As for `S=C=Nc1cccc2ccccc12`, the Potency was 21.7 µM (active). With `CC(C)(C)OO`, the “activity change, negative = cytotoxicity” value is 9.54% (inactive). On to `C[C@]12CC[C@@H]3c4ccc(OC(=O)N(CCCl)CCCl)cc4CC[C@H]3[C@@H]1CC[C@@H]2O`, for which the “activity change, negative = cytotoxicity” value was 7.67% [at 35.3 µM] (inactive). As to `ClCCN1CCOCC1`, the “activity change, negative = cytotoxicity” value was -18.4% (inactive).

`[Hg+2].[I-].[I-]`: the Potency was 6.16 µM (active). For `Cl/C=C\CCl`, the “activity change, negative = cytotoxicity” value was 3.61% (inactive). On the same count and under the same terms, in the case of `CC(O)C#N` (stereo not drawn) it was -8.67% (inactive); in that of `c1ccc(OCC2CO2)cc1` (stereo not drawn), -1.51% (inactive). For the compound `ClC1=C(Cl)[C@]2(Cl)[C@@H]3[C@@H]4C[C@@H]([C@H]5O[C@@H]45)[C@@H]3[C@@]1(Cl)C2(Cl)Cl`, the Potency is 38.9 µM (active).

For `CCOCCOC(C)=O`, the “activity change, negative = cytotoxicity” value is 14.3% (inactive). For `CCC[CH2][Sn]([CH2]CCC)([CH2]CCC)[O]C(=O)c1ccccc1`, the Potency was 0.871 µM (active). Turning to `CCCCCCCCCCBr`, the “activity change, negative = cytotoxicity” value is -5.66% (inactive).

For the compound `O=c1[nH]c2ccccc2n1CCCN1CCC(n2c(=O)[nH]c3cc(Cl)ccc32)CC1`, the Potency is 9.52 µM (active). For `Cc1cc(Cl)ccc1O[C@H](C)C(=O)O`, the “activity change, negative = cytotoxicity” value was 0.657% (inactive).

Turning to `CCCCCCCCCCCCCN1CC(C)OC(C)C1` (stereo not drawn), the “activity change, negative = cytotoxicity” value was 1.76% (inactive).

Turning to `O=c1ssc(Cl)c1Cl`, the Potency was 17.4 µM (active). For `C[C@@H](Oc1ccc(Cl)cc1Cl)C(=O)O`, the “activity change, negative = cytotoxicity” value is -3.73% (inactive). On to `COP(=O)(CCC(=O)NCO)OC`, for which the “activity change, negative = cytotoxicity” value was 4.54% (inactive). With `C=COCCCl`, the “activity change, negative = cytotoxicity” value is 10.1% (inactive). The same measure, in the same setting: the value for `CNC(C)Cc1ccc2c(c1)OCO2` (stereo not drawn) was -0.0156% (inactive); that for `CCCSP(=O)(OCC)SCCC` was -9.56% (inactive).

With `CCS(=O)(=O)c1cccnc1S(=O)(=O)NC(=O)Nc1nc(OC)cc(OC)n1`, the “activity change, negative = cytotoxicity” value was 0.487% (inactive). As for `O=c1[nH]c2ccccc2n1C1CCN(CCCC(c2ccc(F)cc2)c2ccc(F)cc2)CC1`, the Potency is 15.5 µM (active).

Consider `CC(=O)Nc1ccc2c(c1)Cc1ccccc1-2`, for which the “activity change, negative = cytotoxicity” value was -4.07% (inactive).
